In all, about 68,000 sequences were measured (“fluorescence intensity (a.u.)”: median about 9,100, highest 2% from about 16,000 on). The sample as a whole holds a higher share of the highest values than the screen did.
What follows are sequences tested against OsWRKY34 (Oryza sativa, UniProt Q0JBA9 1-250) (assay: protein-binding microarray (RPBM); PBS, 2% BSA, 51.3 ng/ul salmon testes DNA, 50 uM zinc acetate, 200 nM TF, 25 C, 1 h; high values mean tight binding). Settings: protein: recombinant; tags: N-terminal polyhistidine and DsRed monomer fusion (pET32a); label: CyDye5-dUTP incorporated in the synthesized complementary strand; 3' TTTTT single-stranded linker to array surface; dsDNA, one strand shown.
Outline: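 Binding signal is defined as the fluorescence intensity of each feature in arbitrary units, read on an Axon 4000B scanner. Transcription factors with N-terminal polyhistidine and DsRed fusions came from E. coli BL21-CodonPlus and were purified on Ni–NTA. They were incubated at 200 nM for 1 h at 25 °C on a custom Agilent array that had been made double-stranded with Cy5-dUTP, with 50 µM zinc acetate present, and the array was washed.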

Chain of OsWRKY34 (Q0JBA9 entry or part of it): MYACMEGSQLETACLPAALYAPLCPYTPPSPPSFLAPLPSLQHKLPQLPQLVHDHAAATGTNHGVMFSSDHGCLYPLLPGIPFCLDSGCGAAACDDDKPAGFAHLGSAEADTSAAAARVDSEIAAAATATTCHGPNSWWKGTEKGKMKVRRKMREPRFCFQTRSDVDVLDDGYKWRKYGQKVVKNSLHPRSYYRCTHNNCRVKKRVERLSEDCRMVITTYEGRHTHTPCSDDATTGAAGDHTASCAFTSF

Sequence | binding signal
TTAATACTTACTACTTGTCTGCTTTGAGTTTTTTGTTTAACGGAGTCACCTAGTGCAG | 9060 fluorescence intensity (a.u.)
CTGATGGTGTTGGTGATGGTGGTGCGGGTGCGGCAGTTGACGGAGTCACCTAGTGCAG | 13200 fluorescence intensity (a.u.)
TTCGGGGAGGGTTTTCGGGGACAGCAGCTGCGGGCTTAAACGGAGTCACCTAGTGCAG | 18700 fluorescence intensity (a.u.)
CTAGCTGAAGACTTGTGCATGCAGTTTACACCTTTTATCTCGGAGTCACCTAGTGCAG | 9280 fluorescence intensity (a.u.)
TCATGATGAATCGGGGTGGTGGAGGTTTGCTTGTTATGGTCGGAGTCACCTAGTGCAG | 11000 fluorescence intensity (a.u.)
GAGGCGGGTGATAGCGCGGTGGGGCGGTGGCGGCGGTGGACGGAGTCACCTAGTGCAG | 13000 fluorescence intensity (a.u.)
ATATATATATATATATATATATATATATATATGTATGTATCGGAGTCACCTAGTGCAG | 10100 fluorescence intensity (a.u.)
GAGTTTTTACTTTGTAATGTTTGACCACTCGTCTTATTCACGGAGTCACCTAGTGCAG | 8880 fluorescence intensity (a.u.)
GTTGACTTTTTTTTAAACATGTTTGACCATTCATCTTATTCGGAGTCACCTAGTGCAG | 11100 fluorescence intensity (a.u.)
TCTTGGGCTTGGGCCTTTGCTATTGTATTGGGTTGGGCCTCGGAGTCACCTAGTGCAG | 8400 fluorescence intensity (a.u.)
GCCCCAACCTCGTCGCTACCCGCGAGCCTCGGCTTATCGACGGAGTCACCTAGTGCAG | 65100 fluorescence intensity (a.u.)
TTCTGATATCTGGTCATATTTTTTTGAACAGGTAGCTATTCGGAGTCACCTAGTGCAG | 27000 fluorescence intensity (a.u.)
AATTGGGTTCGAATTTTTCTCTGGTTCGCTTGTGATTTTGCGGAGTCACCTAGTGCAG | 8240 fluorescence intensity (a.u.)
CCCTTTGTCCTGCAGTACGTTTTTCCTTGCATTTTTCTTTCGGAGTCACCTAGTGCAG | 19700 fluorescence intensity (a.u.)
CAATGACCTTTTTTTTTCCTCTCTCTGTTGCTTCCGATATCGGAGTCACCTAGTGCAG | 8500 fluorescence intensity (a.u.)
GATTTGGGTTGAAATATGATATGGGTTGGATTGGTTTGGACGGAGTCACCTAGTGCAG | 16100 fluorescence intensity (a.u.)
TTGTTGGCTCAATATAGTTATCCTCCTTTGACCCAGTTAACGGAGTCACCTAGTGCAG | 9120 fluorescence intensity (a.u.)
CTCTCCTCCCTATTCTTTTCCTTTCCTCTCCTTTCCTTTCCGGAGTCACCTAGTGCAG | 8870 fluorescence intensity (a.u.)
ATACACATGCACATTTAGTTCCTCCCGGTAAGTTCGTCGTCGGAGTCACCTAGTGCAG | 8260 fluorescence intensity (a.u.)
GCAGAGAGAGGGGAGGAGGGTGGGTGGCGGCGGCGGCTAGCGGAGTCACCTAGTGCAG | 14400 fluorescence intensity (a.u.)
TTCCTGTTCCTGCAAGAAAACGCTCATCCTCTTGCTTTTTCGGAGTCACCTAGTGCAG | 9650 fluorescence intensity (a.u.)

Sequence | binding signal
CCAACTCCGAACGCCTCTTCTTCTCCTCACCGCCGCCGAACGGAGTCACCTAGTGCAG | 9650 fluorescence intensity (a.u.)
AAAATTTTTCTATTCAATTCTTTTCGTTTTTGGACCTCTCCGGAGTCACCTAGTGCAG | 8660 fluorescence intensity (a.u.)
GATCTCCATCTCCATCTCTCTCTCTCTCTCGAGCAGAGCACGGAGTCACCTAGTGCAG | 8360 fluorescence intensity (a.u.)
GGGGTGGTGGTGGTGGCGGCGGCAGTGTTGTTGGTCGCCGCGGAGTCACCTAGTGCAG | 13500 fluorescence intensity (a.u.)
GCTCGCCCGTCTTTCGCTCTGCCCGCAGCCCGCCGCCGCTCGGAGTCACCTAGTGCAG | 14000 fluorescence intensity (a.u.)
GAGCTTTGCGCTGGGTGGGCTTGCATTTTTGGGTCTACCGCGGAGTCACCTAGTGCAG | 21500 fluorescence intensity (a.u.)
TAAGACGAATGGTCAAATATGTGCTAAAAAGTCAACGGTGCGGAGTCACCTAGTGCAG | 13100 fluorescence intensity (a.u.)
AGTGCTGGAGGAGGGAGGCGGGGAGGGGAGCCATCAGCCACGGAGTCACCTAGTGCAG | 17300 fluorescence intensity (a.u.)
CTCGCCTCGCCGCCTTTTCTTCGCCATCTTTTTCGATTTCCGGAGTCACCTAGTGCAG | 18800 fluorescence intensity (a.u.)
ATATATATATATATATATATATATATATATATAGGGACAGCGGAGTCACCTAGTGCAG | 9530 fluorescence intensity (a.u.)
CCTACCCCTACCGCTCCTGCCTGCTTCGCCCGCCGCCGCCCGGAGTCACCTAGTGCAG | 8340 fluorescence intensity (a.u.)
TGGAGTGGAGTTTCGATAGGTGTGGCGGGGAGGGAGGGAGCGGAGTCACCTAGTGCAG | 19800 fluorescence intensity (a.u.)
TGTTCTTGTTTGTGTTTTCTTCTTCGTCTCCGGCGACGGCCGGAGTCACCTAGTGCAG | 10000 fluorescence intensity (a.u.)
CACGACCTTAAGCCTCATAATTTGGACAATCACAGCAACTCGGAGTCACCTAGTGCAG | 9170 fluorescence intensity (a.u.)
TCGTTCCTTCCTGTTGTTTCCTTTTCTTTTCCTTTATTTTCGGAGTCACCTAGTGCAG | 8070 fluorescence intensity (a.u.)
GCTGTGGCGGAGGTGGGGAGGTGGAGGTGGAGGGGAGATGCGGAGTCACCTAGTGCAG | 24600 fluorescence intensity (a.u.)
ATACTTCCTTTCTGTTTCCAGTGTCTCTCTTCATGCACTCCGGAGTCACCTAGTGCAG | 10700 fluorescence intensity (a.u.)
TATATATATATATATATATATATATATATGTGTGTGTGTGCGGAGTCACCTAGTGCAG | 13700 fluorescence intensity (a.u.)
GGGCGGAGCGGGGCGGAGGGAGAGGAGGGAGAGGAGGGAGCGGAGTCACCTAGTGCAG | 8480 fluorescence intensity (a.u.)
CGTGCATCCGCTGCGCTGTGCTGCCATTTCTCTTCAGCTTCGGAGTCACCTAGTGCAG | 10600 fluorescence intensity (a.u.)
ATGAACTTAGTTGTTTTTTTTTGGGTTTTACTTGCATAATCGGAGTCACCTAGTGCAG | 8220 fluorescence intensity (a.u.)

Sequence | binding signal
AAGGCGGGAGGTTGAGAGAGAGATAAGGGAGAGAGAGGGGCGGAGTCACCTAGTGCAG | 8120 fluorescence intensity (a.u.)
TGTTTTCTGTTCTTTGTTGACTTTAAGTCGCTAAATTTTGCGGAGTCACCTAGTGCAG | 11500 fluorescence intensity (a.u.)
TACTACACTATTAATATATGGTCCAACCTGTCATACACACCGGAGTCACCTAGTGCAG | 10700 fluorescence intensity (a.u.)
GTGGGTGGTTGGTGGTGGTGGTGGTGGTGGTGATCTTTGGCGGAGTCACCTAGTGCAG | 23900 fluorescence intensity (a.u.)
GGGGTTTATTATTTTCCCGGGTTAAATTGCCACGTAAGCACGGAGTCACCTAGTGCAG | 10100 fluorescence intensity (a.u.)
CTTGCCATGGTGTTGATTTGGGGCGGGAAGAAGCATCGGGCGGAGTCACCTAGTGCAG | 16800 fluorescence intensity (a.u.)
TTGGTGACTAAGCAGCTAGCTCATATTCCGTTTCAGCTTCCGGAGTCACCTAGTGCAG | 9770 fluorescence intensity (a.u.)
AGGTAATCATATTGTTGTTATTCGTGGATGGGGTGGGCTCCGGAGTCACCTAGTGCAG | 16400 fluorescence intensity (a.u.)
CGGTGAGGGGTGGACTGGGAGTGCGTGGGTGGGTGTGATGCGGAGTCACCTAGTGCAG | 13400 fluorescence intensity (a.u.)
AGGGTGGGTTATATTTGAGCTGGTTAGCAAAAACTATAATCGGAGTCACCTAGTGCAG | 17900 fluorescence intensity (a.u.)
GCTAGCTGCTGTCTTGTGTTGTGTTGTGTTGTGTGGCATGCGGAGTCACCTAGTGCAG | 8220 fluorescence intensity (a.u.)
TTTAGTATATAAAAGATTATAGGGGAGGTTCATTACTTTCCGGAGTCACCTAGTGCAG | 8410 fluorescence intensity (a.u.)
AAGTTTAATTTGTTATTTTTATTTTTATACGTCATCTTTTCGGAGTCACCTAGTGCAG | 9760 fluorescence intensity (a.u.)
CGATCCGCTTGCAGGCGGCGGCGGCGGGAGGGTGGTGGGGCGGAGTCACCTAGTGCAG | 18000 fluorescence intensity (a.u.)
TACTCCTCGTCATTTTGGTTTTGGTTTTGGTTTGGGTGGTCGGAGTCACCTAGTGCAG | 10400 fluorescence intensity (a.u.)
CCCCTCGAGTCTGATCCTCCCACTACCAACGTCCACCGGCCGGAGTCACCTAGTGCAG | 9210 fluorescence intensity (a.u.)
AGATTTTGGGTGTGTTTGGTTGCTTGCATTGTTTTAGTCTCGGAGTCACCTAGTGCAG | 9320 fluorescence intensity (a.u.)
TGTTGTTGTGGTGGTGGTGGTGGTGGTAGTGCGTGAGTGACGGAGTCACCTAGTGCAG | 21200 fluorescence intensity (a.u.)
CCGTCGTGCTGCGCCCTTCAATTTGTTGGTCTCGCTCGCCCGGAGTCACCTAGTGCAG | 8490 fluorescence intensity (a.u.)
TACGTTTCAGTTGTGCTTGTTCGGACCTTTCGATTTCTTTCGGAGTCACCTAGTGCAG | 13900 fluorescence intensity (a.u.)
TTGGTGGGTGGCGCGGTGGCCGGACCTGGGGTGGTGGGCGCGGAGTCACCTAGTGCAG | 15900 fluorescence intensity (a.u.)

Sequence | binding signal
CGTTTCAAAATGTTTGACACCGTTGACTTTTTAGTACATGCGGAGTCACCTAGTGCAG | 35900 fluorescence intensity (a.u.)
GAAGGTTGCTGTTGCTTGTTGTTGGTAGTGTCTTGTGTGCCGGAGTCACCTAGTGCAG | 9090 fluorescence intensity (a.u.)
GTCCAAGTTTGCCTTTCTCACTGGGGAGCGGGTGGGCTGTCGGAGTCACCTAGTGCAG | 21000 fluorescence intensity (a.u.)
TACTCCCTCCGTTTCAAATGACACCATTGACTTTTTAGCACGGAGTCACCTAGTGCAG | 9430 fluorescence intensity (a.u.)
TGGGGTCATGTTTGTACTTTGGCAACTGGTCGACTTCATACGGAGTCACCTAGTGCAG | 18400 fluorescence intensity (a.u.)
ACGTGTCGTTGACTTTTTATCACACGTTTAGCCATTCGTCCGGAGTCACCTAGTGCAG | 30200 fluorescence intensity (a.u.)
TTATACTCCCTCCGTTTCGAAATGTTTGACGCCGTTGACTCGGAGTCACCTAGTGCAG | 11400 fluorescence intensity (a.u.)
ATCTTGGGAAGGCCGTTACTCACTCTAGACTTTACTCCTCCGGAGTCACCTAGTGCAG | 8270 fluorescence intensity (a.u.)
GGCCGGGCGAGGCGCTGGGAGGTGGCGGCTAGCGGCGGGGCGGAGTCACCTAGTGCAG | 8500 fluorescence intensity (a.u.)
ACTGCTAATTCGTCTATTTTGTACCACTTTCTCTATTTTTCGGAGTCACCTAGTGCAG | 16500 fluorescence intensity (a.u.)
GTCATATGGCACCATGCTTGCTCTCCACTCTTCAATCAGTCGGAGTCACCTAGTGCAG | 9490 fluorescence intensity (a.u.)
CGAGAGATCGTTGCCCTCCGTATCCACTACTACTACACTCCGGAGTCACCTAGTGCAG | 8310 fluorescence intensity (a.u.)
ATATTTATTAGTTGGCGTGTATGTAAAACTTGTGTGTTTCCGGAGTCACCTAGTGCAG | 8400 fluorescence intensity (a.u.)
CCCGCAGATTGGATTGGATTGGGTTGGATTGGATTGGATGCGGAGTCACCTAGTGCAG | 10300 fluorescence intensity (a.u.)
CACGCGATGAAATCATCTGCGCATCCTGTACTTTCAATTTCGGAGTCACCTAGTGCAG | 8030 fluorescence intensity (a.u.)
GTGTAGATTGATTGGTTCTTGGTGGTGGTGGTGGTGGATCCGGAGTCACCTAGTGCAG | 22200 fluorescence intensity (a.u.)
ATGTTTGACGCTGTTGACTTTTTTAAACATATTTGACTCTCGGAGTCACCTAGTGCAG | 21500 fluorescence intensity (a.u.)
TAATGTATTCCGGCAAATGAATATGTTGTTTGACTTTTTTCGGAGTCACCTAGTGCAG | 10300 fluorescence intensity (a.u.)
CTTGGCTTGGTTTGGTTTGGTGTTTGATCACGCGGTGGTGCGGAGTCACCTAGTGCAG | 20800 fluorescence intensity (a.u.)
CTCCAACCTAACCCCTGCCTGCCTGCATCAACCATATATGCGGAGTCACCTAGTGCAG | 8720 fluorescence intensity (a.u.)
TGTGCCGCTCCGTCGTGCTCTTCGTCGCGCCACTCATCCTCGGAGTCACCTAGTGCAG | 9080 fluorescence intensity (a.u.)

Reference: PMC7819943, “Rice protein-binding microarrays: a tool to detect cis-acting elements near promoter regions in rice”
